eIF4H FP inh: inhibitors of RNA binding by human eIF4H. eIF4H fluorescence polarization binding assay. inhibition, % at 35 µM. 290,000 tested, 0.94% active. AID 2012;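 note: calls also rest on retests at 20 µM and on dose response follow-up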
MLLE-PAM2 inh: blocks PAM2 peptide binding to the PABP1 MLLE domain; GST-MLLE / FITC-PAM2 fluorescence polarization; inhibition, % at 20 µM; 360,000 tested, 0.36% active; in the data active = inhibition above about 35%, passing the limit was not always enough;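 note: plate controls were DMSO wells with GST-MLLE for no effect and wells lacking GST-MLLE protein for full effect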
NRP1-CendR mod: modulators of CendR peptide binding to human neuropilin-1; O14786; FAM-RPARPAR peptide binding to NRP-1, fluorescence polarization; inhibition, % at 25 µM; 360,000 tested, 0.85% active;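 active = inhibition or corrected inhibition above about 18%, plus a signal ratio from 0.5 to 1.5, limit read from the data, passing the limit was not always enough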
Target sequence (O14786 whole entry, looked up): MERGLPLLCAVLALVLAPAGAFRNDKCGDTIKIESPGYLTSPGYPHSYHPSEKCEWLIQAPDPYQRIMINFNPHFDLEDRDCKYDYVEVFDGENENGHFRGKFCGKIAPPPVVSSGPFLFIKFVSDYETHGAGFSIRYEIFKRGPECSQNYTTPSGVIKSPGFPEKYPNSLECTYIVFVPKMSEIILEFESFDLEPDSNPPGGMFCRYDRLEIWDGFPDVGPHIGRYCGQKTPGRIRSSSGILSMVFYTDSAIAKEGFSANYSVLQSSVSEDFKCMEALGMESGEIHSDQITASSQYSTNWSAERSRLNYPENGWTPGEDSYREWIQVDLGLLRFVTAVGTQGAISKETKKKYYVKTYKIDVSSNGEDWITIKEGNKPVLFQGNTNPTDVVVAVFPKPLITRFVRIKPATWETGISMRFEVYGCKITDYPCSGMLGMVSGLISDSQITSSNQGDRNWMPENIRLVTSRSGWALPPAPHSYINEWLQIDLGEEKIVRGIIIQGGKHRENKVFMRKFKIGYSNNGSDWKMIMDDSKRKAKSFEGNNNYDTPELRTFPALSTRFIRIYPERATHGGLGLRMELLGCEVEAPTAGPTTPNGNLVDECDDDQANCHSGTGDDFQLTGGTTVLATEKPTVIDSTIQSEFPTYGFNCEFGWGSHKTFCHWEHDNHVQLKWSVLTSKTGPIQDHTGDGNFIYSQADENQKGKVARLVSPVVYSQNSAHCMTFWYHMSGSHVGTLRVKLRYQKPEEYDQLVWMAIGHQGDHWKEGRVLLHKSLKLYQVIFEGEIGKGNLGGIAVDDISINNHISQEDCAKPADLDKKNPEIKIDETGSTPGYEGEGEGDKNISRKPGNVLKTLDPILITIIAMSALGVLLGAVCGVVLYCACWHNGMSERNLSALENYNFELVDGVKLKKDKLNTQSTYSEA
PABP polyA inh: blocks human PABP binding to poly(A) RNA; 290,000 tested, 1% active; inhibition, % at 35 µM; fluorescence polarization; P11940; AID 2014;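 note: calls also rest on retests at 20 µM and on dose response follow-up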
* hit, by the source's call; ? = inconclusive; / = not tested or not shown; + = active, no number. Only some compounds are listed: those with a hit (about 2.1% of all), similar ones and a draw of the others. Unless noted, the rule behind the calls is not given here.

SMILES	eIF4H FP inh	MLLE-PAM2 inh	NRP1-CendR mod	PABP polyA inh
O=C(O)/C=C\C(=O)O	/	-1	-2	/
COc1ccc(OC)c(N2Cc3cc(C)c(C)cc3C2)c1	105*	-22	-15	118
Cc1nc([N+](=O)[O-])c(C(=O)OCc2ccccc2C#N)n1C	+	-6	9	100*
COc1ccc(C(=S)N2CCOCC2)cc1OC(=O)c1cc([N+](=O)[O-])c(C)c([N+](=O)[O-])c1	7	18	28*	2
Cc1ccc(CN2CCN(Cc3c(C)nn(C(C)C)c3C)CC2CCO)o1 (stereo not drawn)	10	8	18*	3
CC(=O)OCC(=O)C1(O)CCC2C3CC(C)C4=CC(=O)C=CC4(C)C3=CCC21C (stereo not drawn)	/	-7	19*	/
CCCCNC(=S)N1CCn2cccc2C1c1ccccc1 (stereo not drawn)	6	-113	27*	-5
COC(=O)/C=c1/s/c(=C(/C#N)C(=O)NCc2ccccc2)n(-c2ccccc2)c1=O	111*	-40	-10	82*
O=C(Nc1cccc(Cl)c1)Nc1sccc1-c1nc2ccccc2s1	79	-100	-38	12*
O=C1CCCN1CCCNc1nc2c(S(=O)(=O)c3ccc(Br)cc3)nnn2c2ccccc12	-2	3	4	-4
COc1cc(N)c2ncccc2c1OC	/	-8	0	/
COc1cc(NC(=S)Nc2ccc(OC(F)F)cc2)cc(OC)c1	-4	41*	-7	-6
Cn1c(=O)c2c(-c3ccccc3)n(-c3ccc(N)cc3)cc2n(C)c1=O	/	57*	37*	/
COC(=O)c1ccccc1NC(=O)CSc1nc(C)cc(C)n1	5	6	45*	99
CC(c1ccccc1)C(NC(=O)OCC1c2ccccc2-c2ccccc21)C(=O)O (stereo not drawn)	/	0	-12	/
O=C(CSc1ncccn1)NC(=O)NCc1ccco1	34	-109	-11	-1
CC1(c2ccc3noc(-c4ccc(F)cc4)c3c2)OCCO1	11	68*	27*	12
COc1ccc(CNC(=O)COC(=O)c2ccc(OCc3c(C)noc3C)cc2)cc1OC	90*	-30	9	-8
O=C1/C(=C/c2ccco2)SC(=S)N1C1CCS(=O)(=O)C1 (stereo not drawn)	99	35	-7	+
COC(=O)C1=C(C)NC(=O)C1(NS(=O)(=O)c1ccc(C)cc1)C(F)(F)F (stereo not drawn)	59	11	4	8.5*
c1ccc(-c2ccc3sccc3n2)cc1	/	8	27*	/
Cc1n[nH]c(=O)c2c(NC(=O)CSc3ccccc3Cl)oc(C)c12	/	25	4	/
CC(=O)OC[C@@H]1CN(Cc2cccc(C(F)(F)F)c2)C[C@H](n2cnc3c(NCc4ccco4)ncnc32)O1	/	-6	40*	/
COC(=O)C1=C(C)NC(=O)/C1=C\c1cc(C)n(-c2ccccc2)c1C	63	-6	15	-6
CCOC(=O)C1(Cc2cccc(Cl)c2)CCCN(C(=O)c2cc(C(C)C)nn2C)C1 (stereo not drawn)	-5	-6	6	4
SMILES	eIF4H FP inh	MLLE-PAM2 inh	NRP1-CendR mod	PABP polyA inh
O=[N+]([O-])c1cc(/C=N/Nc2nc3ccccc3[nH]2)c(O)cc1O	80*	/	/	8.4*
CC(NC(=O)COc1ccccc1)C(=O)NCc1ccc(S(N)(=O)=O)cc1 (stereo not drawn)	/	-4	-10	/
Cc1cc(C(=O)COc2cccnc2[N+](=O)[O-])c(C)n1Cc1cccs1	106*	13	-16	-9
CC(C)NC(=O)C1C(c2ccccc2)=Nc2ccccc2N1C(=O)c1ccc(C(F)(F)F)cc1 (stereo not drawn)	/	/	1	/
Cc1ccc2nccc(C(=O)N3CCCC(Nc4ccc(C)c(C)c4)C3)c2c1 (stereo not drawn)	/	-4	4	/
COc1ccc(OC)c(S(=O)(=O)N2CCN(c3ccccn3)CC2)c1	11	3	0	2
Cc1[nH][nH]c(=O)c1C(c1c(C)[nH][nH]c1=O)c1cn(C)c2ccccc12	6	8	20*	10
O=C(NC(=S)NC1CCSC1=O)c1ccccc1 (stereo not drawn)	-6	26	-4	-3
C=C(C)Cn1c(SCC(=O)O)nnc1-c1ccccc1	-10	6	28*	0
Cc1cc(C(=O)NC(=S)Nc2cccc(NC(=O)C(C)C)c2)ccc1[N+](=O)[O-]	-3	38*	4	6
CCN(CC)S(=O)(=O)c1cccc(-c2nnc(SCCOc3ccccc3)o2)c1	-3	-1	21	-4
O=c1oc(/C=C/c2ccco2)nc2sc3c(c12)CCC3	73*	4	-25	81*
COC(=O)C1=C(C(=O)OC)C(c2cc(Cl)ccc2O)c2sc(=O)[nH]c2S1 (stereo not drawn)	7	33	-14	2
COc1ccccc1C(=O)NNC(=O)c1ccccc1Br	-3	-3	0	-9
Cc1cccc(C(=O)Nc2ccc(C(=O)/C=C/c3cccnc3)cc2)c1	2	3	2	7
CCn1c(C)[n+](CCOC(C)=O)c2cc(Cl)c(Cl)cc21	0	-128	1	62*
CCn1cc(C(=O)NCc2cccs2)c(=O)c2ccc(C)nc21	-1	1	28*	-3
O=C(c1ccc(CS(=O)Cc2cccc(Cl)c2)o1)N1CCN(C2CCCCC2)CC1 (stereo not drawn)	35	0	12	3
Cc1cccc(S(=O)(=O)N2CN(Cc3ccco3)c3nc4ccccc4nc32)c1	54*	-11	-51	20*
COc1ccccc1C(=O)NCC(=O)N/N=C/c1cc(Br)ccc1OC(=O)/C=C\c1ccco1	86	-10	6	-11
O=C(CSc1nc(-c2ccccc2)cs1)NC(=O)NCc1ccco1	1	-1	18	14
CC(C)c1nnc(NC(=O)CS(=O)(=O)Cc2ccccc2)s1	-2	41*	11	-3
COc1ccc(CNC(=O)C2CCCN(S(=O)(=O)c3ccc(F)cc3)C2)cc1 (stereo not drawn)	8	6	9	10
CCOc1ccc(-c2cc(C(=O)Nc3ccc(C)c(NS(C)(=O)=O)c3)[nH]n2)c(C)c1	/	-1	4	/
Cc1ccc(-c2nc3ncccn3c2NC2CCCCC2)o1	54*	-27	-2	51*
SMILES	eIF4H FP inh	MLLE-PAM2 inh	NRP1-CendR mod	PABP polyA inh
c1cnc2ccc(C(c3nnnn3C3CCCC3)N3CCN(c4nc5ccccc5s4)CC3)cc2c1 (stereo not drawn)	+	-7	-1	51*
COc1cccc(N2CCN(CC(=O)NC(=O)NC3CCCCC3)CC2)c1	/	-4	-3	/
O=C(Cc1ccc(Br)cc1)N1CCN(c2ccc(F)cc2)CC1	2	-8	23*	7
Cc1ccc(C(=O)NCCN2C3=NC[C@H](C)N3C[C@H]2Cc2ccc(O)cc2)cc1Br	3	6	25*	-1
O=C(NCc1ccco1)c1ccc(N2CCCCC2)c([N+](=O)[O-])c1	-1	2	4	6
CC(=O)OC[C@@H]1CN(Cc2ccccc2)C[C@H](n2cnc3c(N4CCOCC4)ncnc32)O1	/	5	-11	/
C=C(C)C(=O)Nc1cccc(C2=NOC3(C2)C[C@H](C(N)=O)N(C(=O)c2ccccc2C(=O)c2ccccc2)C3)c1 (stereo partly drawn)	98*	1	-13	58*
CC1C/C(=C/c2cccs2)C(=O)/C(=C/c2cccs2)C1 (stereo not drawn)	74	-19	-31	-1

Bioassay records (PubChem)
